# MARV entry inh: Marburg virus entry inhibition; Marburg virus pseudotyped entry inhibition, cell reporter; Potency, µM (titrated, usually from 37.8 µM), actives largely listed as inhibitors; 300,000 tested, 1.8% active; AID 540276; calls by dose curve; tested in HEK293 cells
# LASV entry inh: Lassa virus entry inhibition. AID 540256. 300,000 tested, 1.2% active. Lassa virus pseudotype entry inhibition, cell reporter. Potency, µM (doses to about 37.9 µM), actives largely listed as inhibitors; calls by dose curve; tested in HEK293 cells; note: nearly all actives have a fitted effect of over 50% in size
# FBPA Giardia inh: inhibitors of Giardia lamblia fructose-1,6-bisphosphate aldolase. A8B2U2. purified Giardia FBPA. Potency, µM (titrated, usually from 59.6 µM), actives largely listed as inhibitors. 290,000 tested, 0.71% active. AID 2451; note: nearly all actives have a fitted effect of over 55% in size
# Target sequence (A8B2U2 whole entry, looked up): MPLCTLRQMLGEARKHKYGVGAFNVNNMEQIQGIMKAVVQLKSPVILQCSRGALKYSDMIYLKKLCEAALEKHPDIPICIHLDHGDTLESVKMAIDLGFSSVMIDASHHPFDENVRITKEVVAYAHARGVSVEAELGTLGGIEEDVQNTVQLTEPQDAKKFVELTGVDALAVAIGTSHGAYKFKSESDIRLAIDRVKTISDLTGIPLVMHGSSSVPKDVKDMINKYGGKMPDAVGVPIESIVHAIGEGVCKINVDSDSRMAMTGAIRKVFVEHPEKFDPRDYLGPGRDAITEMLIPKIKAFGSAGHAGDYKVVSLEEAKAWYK
#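 Giardia FBPA (40 nM reagent) was preincubated 10 min at RT with compound (up to 57.5 uM final), then substrate plus GAPDH/TPI/NAD/arsenate coupling system with diaphorase/resazurin was added; resorufin fluorescence (525/598 nm) was read after 20 min.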
# FMDV inh: antivirals against foot and mouth disease virus; FMDV antiviral cell-based qHTS; Potency, µM (titrated, usually from 57.9 µM), usual class: inhibitors; 410,000 tested, 1.2% active; AID 1159524; calls by dose curve; tested in HEK293T cells; note: read-out not given here; nearly all actives have a fitted effect of over 45% in size
# HCV inhibitor: blocks hepatitis C virus | Huh7.5.1 HCVcc-Cre infection, luciferase reporter, 44 h | Potency, µM (titrated, usually from 41.8 µM), most hits filed as inhibitors | 340,000 tested, 3.4% active
#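 After 44 h co-culture of compound, cells and HCVcc-Cre (~0.5 moi), substrate is added for 15 min at room temperature and luciferase measured over 15 sec. Cells were seeded at 1,000/well and pre-cultured 4 h.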
# HCMV inh: human cytomegalovirus inhibition; HFF cells, HCMV-luciferase reporter, 72 h; hits give low values; activity change, negative = inhibition, % at 57.5 µM; 410,000 tested, 4.5% active; in the data active = activity change below about -60%; inconclusive = no clear call, values can overlap the other calls; inactive = above about -39%
#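 Two compound doses tested in HFFs infected with HCMV-luciferase, MOI 1 PFU/cell, 72 h at 37C. Lysate luminescence read with OneGlo; data normalized against buffer-only and 10uM Salinomycin inhibitor controls.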
# A number is an active result; - = inactive; ? = inconclusive; . = no result given; + = active, no number. A selection: hits, their analogues and other compounds. The true share with any hit is near 8.3%. Unless noted, calls come from the whole dose curve; as a rule, active = well fitted curve in the direction sought with a large enough effect; inconclusive = small, poorly fitted or top-dose-only effect, or another doubt; inactive = no such curve, though single readings can be large; an effect the other way counts as inactive or inconclusive.
SMILES,MARV entry inh,LASV entry inh,FBPA Giardia inh,FMDV inh,HCV inhibitor,HCMV inh
CC1CC=CC2C1C(=O)N(Cc1ccccc1)C2c1cccc([N+](=O)[O-])c1 (centres undefined),.,.,-,.,.,.
O=C1C(Cl)=C(NCCCO)C(=O)c2ccccc21,?,-,?,?,12.6µM,-
O=[N+]([O-])c1ccc(NCc2ccc(Cl)cc2)c2ccncc12,?,-,-,?,6.3µM,-
NS(=O)(=O)c1ccc(NC(=O)COc2ccc(C(=O)c3ccc(F)cc3)cc2)cc1,.,.,-,?,14µM,-
Cc1nc(SCC(=O)c2c[nH]c3ccccc23)n[nH]1,-,?,-,-,-,-69
CC1CCCCN1c1ncnc2ccccc12 (centres undefined),?,?,-,.,?,-88
CCOCCCNCc1ccc(OC)cc1,-,-,-,-,-,-
COC(=O)c1ccc(N2CCC(c3cc(-c4ccc(OC)cc4)n[nH]3)CC2)c([N+](=O)[O-])c1,?,?,-,?,11µM,-
CC(C)CCn1c(=O)c2sccc2n2c(CCCC(=O)NC3CCC(C)CC3)nnc12 (centres undefined),.,-,.,-,.,-
COc1ccc(C(=O)Nc2sc3c(c2C(N)=O)CCCC3)cc1OC,.,.,-,-,.,.
Cc1ccccc1Nc1c(-c2ccsc2)nc2c(C)cccn12,-,-,.,?,.,-84.4
CC(C)CCN(Cc1ccco1)C(=O)Cn1ncc2c([nH]c3ccccc32)c1=O,.,-,.,?,.,-
CC[n+]1c(/C=C/Nc2ccccc2)oc2ccc(OC)cc21,?,-,-,-,-,-
CCc1ccc(N2C=C(C(=O)OC)C(c3cccc4ccccc34)C(C#N)=C2N)cc1 (centres undefined),.,.,.,-,.,-100.6
O=C(NCc1ccc2c(c1)OCO2)c1nc(S(=O)(=O)Cc2ccccc2F)ncc1Cl,.,.,-,22.4µM,-,-80.1
CCN(CC)S(=O)(=O)c1ccc(NC(=O)CCc2c(C)nc3cc(-c4ccc(Cl)cc4)nn3c2C)cc1,?,?,.,?,.,-76
Cc1ccccc1C1=NC(C)(CC(=O)NCCOc2ccccc2)ON1C (centres undefined),.,.,.,.,.,-
O=C1Nc2ccccc2C1Cc1ccccc1 (centres undefined),-,-,?,-,-,-
C/C(=N\Nc1cccc2cccnc12)c1ccccn1,?,?,-,-,6.3µM,-
CCOC(=O)C1(Cc2cccc(OC)c2)CCN(Cc2cccc(O)c2)CC1,?,-,-,?,-,-
CCCCNc1c(-c2ccc(OC)c(SC3CCCCC3)c2)nc2cnccn12,.,.,.,-,?,.
O=C1CCCN2N=C(SCC(=O)Nc3ccc(Cl)cc3)SC2=N1,-,?,-,-,-,-
O=C(CN1C(=O)COc2ccc(S(=O)(=O)NC3CCCC3)cc21)NCc1ccc(Cl)cc1,.,-,.,-,.,-
COc1ccc(-c2noc(CCC(=O)Nc3cccc(C)c3)n2)cc1,-,-,-,-,?,-
CC1=NC2=CC=CC3=NC(C(Cl)(Cl)Cl)=NC(=N1)N23,.,.,.,.,.,-
SMILES,MARV entry inh,LASV entry inh,FBPA Giardia inh,FMDV inh,HCV inhibitor,HCMV inh
COc1ccc(C(C(=O)NC(C)(C)C)n2c(COc3ccc(C)cc3)nc3ccccc32)cc1 (centres undefined),.,.,.,-,.,-
CCC(CC)C(C(=O)NC1CCCCC1)N1C(=O)C(=O)c2ccccc21 (centres undefined),.,.,.,.,.,-
CC(=O)N1CCSc2ccc(S(=O)(=O)NCCc3ccc(Cl)cc3)cc21,.,.,.,-,11.2µM,-60.1
CCN(CC)c1ccc(NC(=O)Cn2c3ncccc3c(=O)n2-c2ccccc2)c(C)c1,.,-,.,-,.,-
Cc1c(C)n(Cc2ccccc2)c2ncnc(NCCO)c12,-,-,-,-,-,-
CN(Cc1ccc(OCC(O)CN2CCCCC2)cc1)Cc1ccnc2ccccc12 (centres undefined),.,.,-,?,5.6µM,-66
C=CCOc1ccc(/C=N/Nc2ccccn2)cc1OC,?,-,-,-,14µM,-
O=C(O)c1ccc2c(=O)n3cc(C(=O)c4ccccc4O)cc(Cl)c3nc2c1,.,.,?,-,-,-79.8

# Screening data (PubChem BioAssay)
